Measured values taken from PubChem BioAssay.
Active and inactive are the calls of the source. Unless noted, no rule for the calls is given here.

How the values were obtained:
[1] = compounds binding Alexa647 anti-His antibody – biochemical, small-molecule microarray, 635 nm fluorescence, artefact control for SMM control protein annotation, primary screen (AID 1128); conditions: higher = more signal;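 also: score merges feature fluorescence with signal-to-noise for each printed compound spot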
[2] = test system: Human papillomavirus type 1a E7 protein (residues 1-88); test: HPV1a E7 small-molecule binders, primary screen, biochemical, small-molecule microarray, residues 1-88, 635 nm (AID 1129); conditions: small-molecule microarray binding, fluorescence 635 nm; higher = more signal
[3] = molecular target: Focal adhesion kinase 1 (Homo sapiens) (UniProt Q05397); test: PTK2 protein binding on printed compound slides – biochemical, small-molecule microarray, 635/667 nm fluorescence, BSA, DTT, primary screen (AID 1130); conditions: 635 nm fluorescence, higher = more signal;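 also: composite of spot emission at 667 nm and signal to noise over triplicate slides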
Sequence of Focal adhesion kinase 1 (Homo sapiens) (Q05397 whole entry, looked up): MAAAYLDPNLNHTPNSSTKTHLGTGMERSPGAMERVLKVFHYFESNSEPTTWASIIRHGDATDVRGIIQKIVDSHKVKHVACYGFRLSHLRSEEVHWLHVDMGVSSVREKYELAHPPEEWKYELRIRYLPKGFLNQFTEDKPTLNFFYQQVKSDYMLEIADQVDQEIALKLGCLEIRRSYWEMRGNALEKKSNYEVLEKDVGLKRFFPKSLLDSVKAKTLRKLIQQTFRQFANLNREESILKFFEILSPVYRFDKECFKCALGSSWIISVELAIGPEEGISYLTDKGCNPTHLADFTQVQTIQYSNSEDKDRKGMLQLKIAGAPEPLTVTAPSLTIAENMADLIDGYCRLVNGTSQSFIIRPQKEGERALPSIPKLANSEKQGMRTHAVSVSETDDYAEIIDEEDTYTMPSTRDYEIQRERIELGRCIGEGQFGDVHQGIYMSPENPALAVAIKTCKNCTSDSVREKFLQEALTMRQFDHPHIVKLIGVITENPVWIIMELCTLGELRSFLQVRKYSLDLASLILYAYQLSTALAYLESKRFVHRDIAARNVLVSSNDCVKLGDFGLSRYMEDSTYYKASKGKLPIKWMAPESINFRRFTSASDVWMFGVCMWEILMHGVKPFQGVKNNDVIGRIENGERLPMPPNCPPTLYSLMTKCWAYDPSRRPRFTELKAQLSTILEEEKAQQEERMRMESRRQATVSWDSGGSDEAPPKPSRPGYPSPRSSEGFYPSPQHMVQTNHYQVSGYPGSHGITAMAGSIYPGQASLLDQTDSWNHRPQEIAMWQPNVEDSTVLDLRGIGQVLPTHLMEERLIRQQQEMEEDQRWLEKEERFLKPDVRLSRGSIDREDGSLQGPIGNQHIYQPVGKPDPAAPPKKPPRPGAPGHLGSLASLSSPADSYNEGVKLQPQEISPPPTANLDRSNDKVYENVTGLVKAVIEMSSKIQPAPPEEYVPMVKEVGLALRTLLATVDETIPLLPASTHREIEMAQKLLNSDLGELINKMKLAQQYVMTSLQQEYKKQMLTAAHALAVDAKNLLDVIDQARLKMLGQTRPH

[4] = test system: Fibrinogen (Alexa647-labelled); test: Alexa647-fibrinogen binding to printed small molecules – biochemical, small-molecule microarray, 635/667 nm fluorescence, artefact control for SMM control-protein annotation, profiling panel (AID 1131); conditions: fibrinogen-A647 binding fluorescence, higher = more signal;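 also: z-score merges 667 nm fluorescence with per-spot signal-to-noise over triplicate slides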
[5] = molecular target: Follistatin (Homo sapiens) (UniProt P19883); test: FST protein binding to printed compounds – biochemical, small-molecule microarray, 635/667 nm fluorescence, primary screen (AID 1132); conditions: 635 nm fluorescence, higher = more signal
Sequence of Follistatin (Homo sapiens) (P19883 whole entry, looked up): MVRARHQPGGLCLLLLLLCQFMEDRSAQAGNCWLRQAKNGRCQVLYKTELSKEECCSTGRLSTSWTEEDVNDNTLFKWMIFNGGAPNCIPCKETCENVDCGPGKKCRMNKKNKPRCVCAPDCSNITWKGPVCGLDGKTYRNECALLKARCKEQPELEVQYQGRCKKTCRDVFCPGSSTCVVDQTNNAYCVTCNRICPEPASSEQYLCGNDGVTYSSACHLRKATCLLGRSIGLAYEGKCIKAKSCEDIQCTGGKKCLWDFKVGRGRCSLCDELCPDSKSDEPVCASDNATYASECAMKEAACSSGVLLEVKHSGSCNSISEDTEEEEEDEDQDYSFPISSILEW

[6] = molecular target: Fibroblast growth factor 2 (Homo sapiens) (UniProt P09038); test: basic fibroblast growth factor binding to printed compounds – biochemical, small-molecule microarray, 635/667 nm fluorescence, primary screen (AID 1133); conditions: FGF2, fluorescence 635/667, higher = more signal
Sequence of Fibroblast growth factor 2 (Homo sapiens) (P09038 whole entry, looked up): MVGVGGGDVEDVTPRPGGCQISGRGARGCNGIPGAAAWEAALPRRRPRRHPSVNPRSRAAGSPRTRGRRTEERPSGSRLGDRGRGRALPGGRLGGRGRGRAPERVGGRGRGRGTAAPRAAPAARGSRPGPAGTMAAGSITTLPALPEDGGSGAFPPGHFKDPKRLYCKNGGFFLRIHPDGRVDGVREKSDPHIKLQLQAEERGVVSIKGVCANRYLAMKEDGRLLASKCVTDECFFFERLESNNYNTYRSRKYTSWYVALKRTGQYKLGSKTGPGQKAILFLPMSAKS

[7] = JC-1 mitochondrial potential readout, lung cancer cells – cell-based, A549, JC-1 fluorescence, basal, 24 h, 100 nL, profiling panel (AID 1138); conditions: higher = more signal;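 also: A549 lung adenocarcinoma cells under basal conditions with no added stimulus; test concentration not given here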
Lefty1 = Lefty1 protein binding to printed compounds – biochemical, small-molecule microarray, 635/667 nm fluorescence, primary screen (AID 1139); conditions: fluorescence 635/667, higher = more signal
[8] = test system: wheat germ agglutinin (Triticum aestivum), Alexa647-labelled; test: Alexa647-WGA lectin binding to printed small molecules – biochemical, small-molecule microarray, 635/667 nm fluorescence, artefact control for SMM control-protein annotation, profiling panel (AID 1140); conditions: WGA-A647 binding, 635 nm fluorescence, higher = more signal;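 also: score merges 667 nm feature emission with signal to noise over triplicate slides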
[9] = molecular target: Luciferin 4-monooxygenase (Photinus pyralis) (UniProt P08659); test: inhibition of purified Photinus pyralis luciferase – biochemical, luminescence, purified enzyme, 2006 set, primary screen (AID 1141); conditions: purified firefly luciferase, SteadyGlo luminescence, 30 min; higher = more signal, called active from +8 up or from −8 down;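 also: cell-free assay with purified firefly luciferase at 100 ng per well in PBS; test concentration not given here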
Sequence of Luciferin 4-monooxygenase (Photinus pyralis) (P08659 whole entry, looked up): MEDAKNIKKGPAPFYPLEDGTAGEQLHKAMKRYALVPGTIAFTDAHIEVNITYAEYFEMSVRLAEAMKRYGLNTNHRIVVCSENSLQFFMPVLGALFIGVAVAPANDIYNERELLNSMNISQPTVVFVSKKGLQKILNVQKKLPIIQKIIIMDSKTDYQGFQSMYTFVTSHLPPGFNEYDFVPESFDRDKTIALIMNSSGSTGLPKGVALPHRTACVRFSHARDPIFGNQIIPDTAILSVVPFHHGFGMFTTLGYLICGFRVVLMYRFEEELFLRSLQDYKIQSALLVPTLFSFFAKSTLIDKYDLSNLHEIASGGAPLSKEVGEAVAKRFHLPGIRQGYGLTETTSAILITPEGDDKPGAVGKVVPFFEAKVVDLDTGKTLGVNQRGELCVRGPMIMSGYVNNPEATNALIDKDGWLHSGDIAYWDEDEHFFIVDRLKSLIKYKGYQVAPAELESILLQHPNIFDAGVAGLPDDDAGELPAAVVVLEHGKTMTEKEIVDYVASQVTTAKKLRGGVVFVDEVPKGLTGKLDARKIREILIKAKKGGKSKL

[10] = test system: Wnt5a (protein binding on small-molecule microarray); test: small molecules binding Wnt5a protein – biophysical, small-molecule microarray, 635/667 nm fluorescence, primary screen (AID 1142); conditions: 635 nm fluorescence, higher = more signal;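 also: fluorescence read at 667 nm with signal to noise per printed feature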
[11] = ATP-based viability of Huh7 replicon cells – cell-based, CellTiter-Glo luminescence, basal, 48 h, cytotoxicity control for HCV replication inhibitor project, primary screen (AID 1143); conditions: higher = more signal, called active from +8 up or from −8 down;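 also: Huh7 hepatoma cells carrying a hepatitis C replication reporter with no stimulus; test concentration not given here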
[12] = Pseudomonas biofilm growth suppression – PAO1 strain, BacTiter-Glo luminescence, LB-PBS, primary screen (AID 1144); conditions: P. aeruginosa PAO1 biofilm, 12 h, higher = more signal
[13] = basal CRE-LacZ reporter activity in PC12 – cell-based, unstimulated, primary screen (AID 1145); conditions: no forskolin, luminescence, 4.5 h, higher = more signal, called active from +8 up or from −8 down
[14] = forskolin-driven CRE-LacZ activity in PC12 – cell-based, CRE-LacZ reporter, forskolin-stimulated, primary screen (AID 1146); conditions: luminescence, 4.5 h, higher = more signal, called active from +8 up or from −8 down;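 also: PC12 cells with 6xCRE LacZ reporter stimulated by forskolin 10 µM; beta-galactosidase reporter signal reflecting CREB driven transcription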
[15] = molecular target: Streptavidin (Streptomyces avidinii) (UniProt P22629); test: compounds binding control protein streptavidin – biophysical, small-molecule microarray, 635/667 nm fluorescence, artefact control for SMM compound annotation, primary screen (AID 1147); conditions: higher = more signal;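 also: signal reflects streptavidin binding to arrayed compounds as a control protein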
Sequence of Streptavidin (Streptomyces avidinii) (P22629 whole entry, looked up): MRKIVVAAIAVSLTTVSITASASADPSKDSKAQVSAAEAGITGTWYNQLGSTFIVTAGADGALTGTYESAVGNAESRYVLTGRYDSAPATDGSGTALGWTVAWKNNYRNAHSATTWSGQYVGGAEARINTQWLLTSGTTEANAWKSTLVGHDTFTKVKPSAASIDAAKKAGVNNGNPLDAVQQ

[16] = probe aInhba binding on compound microarray – biochemical, small-molecule microarray, 635/667 nm fluorescence, primary screen (AID 1148); conditions: higher = more signal;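 also: score merges 667nm spot fluorescence with signal-to-noise for antibody binding to printed compounds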
Torsin-1A (Homo sapiens) [17] = molecular target: Torsin-1A (Homo sapiens) (UniProt O14656); test: TOR1A wild-type binding on microarray – cell lysate, small-molecule microarray, lysate, 635/667 nm, primary screen (AID 1149); conditions: COS7 hTOR1A-WT lysate, 635 nm fluorescence, higher = more signal
Sequence of Torsin-1A (Homo sapiens) (O14656 whole entry, looked up): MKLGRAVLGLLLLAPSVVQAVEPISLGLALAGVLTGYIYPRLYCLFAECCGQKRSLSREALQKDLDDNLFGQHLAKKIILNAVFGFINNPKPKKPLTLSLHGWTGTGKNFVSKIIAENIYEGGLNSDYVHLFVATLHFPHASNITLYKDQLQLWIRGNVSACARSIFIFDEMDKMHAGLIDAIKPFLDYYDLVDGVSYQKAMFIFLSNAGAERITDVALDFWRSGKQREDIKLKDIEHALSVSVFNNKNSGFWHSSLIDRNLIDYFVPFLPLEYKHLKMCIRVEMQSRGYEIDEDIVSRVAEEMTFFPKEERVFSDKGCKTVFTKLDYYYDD

Torsin-1A (Homo sapiens) [18] = molecular target: Torsin-1A (Homo sapiens) (UniProt O14656); test: torsin A mutant lysate binding on microarrays – cell lysate, small-molecule microarray, COS7 lysate, 635/667 nm fluorescence, primary screen (AID 1150); conditions: COS7 hTOR1A mutant lysate, 635 nm fluorescence, higher = more signal;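 also: score pools 667 nm emission and signal to noise measuring lysate protein binding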
[19] = test system: Sonic hedgehog protein (Shh); test: Sonic hedgehog microarray binding compounds – biochemical, small-molecule microarray, 635/667 nm fluorescence, primary screen (AID 1151); conditions: 635 nm fluorescence, higher = more signal;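 also: Shh protein binding to compounds spotted on small-molecule microarray slides; score combines spot fluorescence intensity with signal-to-noise across triplicate slides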

| SMILES | composite z-score [1] | composite z-score [2] | composite z-score [3] | composite z-score [4] | composite z-score [5] | composite z-score [6] | z-score [7] | composite z-score (Lefty1) | composite z-score [8] | z-score [9] | composite z-score [10] | z-score [11] | z-score [12] | z-score [13] | z-score [14] | composite z-score [15] | composite z-score [16] | composite z-score (Torsin-1A (Homo sapiens) [17]) | composite z-score (Torsin-1A (Homo sapiens) [18]) | composite z-score [19] |
| --- | --- | --- | --- | --- | --- | --- | --- | --- | --- | --- | --- | --- | --- | --- | --- | --- | --- | --- | --- | --- |
| CCCC[C@@H]1C[C@H]1[C@@H](NC(=O)c1ccc(-c2ccccc2)cc1)c1ccc(-c2ccccc2)cc1 | 0.0916 | 0.481 | 0.504 | 0.348 | 1.37 | 0.271 | 0.738 | 0.971 | 0.249 | 0.779 (inactive) | 0.198 | -2.94 (inactive) | 0.0911 (inactive) | 0.394 (inactive) | 1.7 (inactive) | 0.305 | 0.0111 | 0.0287 | -0.0963 | 2.02 |
| COCCOC(=O)N1C(=O)[C@@]2(c3cc(C#CCNC(N)=O)ccc31)[C@H](C(=O)N1CCc3cc(OC)c(OC)cc3C1)[C@H]1C(=O)O[C@H](c3ccccc3)[C@H](c3ccccc3)N1[C@@H]2c1ccc(OCCO)cc1 | 0.101 | 0.158 | -0.0354 | 0.108 | 1.3 | 1.41 | -1.49 | 0.881 | 0.385 | -0.553 (inactive) | 0.506 | -0.352 (inactive) | -1.42 (inactive) | -1.56 (inactive) | -0.549 (inactive) | 0.287 | -0.418 | -0.136 | 0.237 | 1.95 |
| C=CCC(OC(C)=O)[C@@H]1[C@@H](N(Cc2cccc3ccccc23)C(=O)c2cccc3ccccc23)c2cc(OCCCO)ccc2N1C(=O)c1ccc2ccccc2n1 (stereo not given in full) | 0.833 | -0.0829 | 0.791 | 0.868 | 1.05 | 0.494 | -0.449 | 0.457 | -0.243 | 1.01 (inactive) | -0.0721 | -1.66 (inactive) | 0.603 (inactive) | 0.265 (inactive) | 0.446 (inactive) | 0.193 | -0.0791 | -0.309 | -0.297 | 0.832 |
| O=c1cccc(C=Cc2ccccc2)o1 | -0.23 | -0.191 | -0.599 | -0.58 | -0.723 | -1.63 | 0.302 | -0.282 | -0.531 | 1.35 (inactive) | -0.276 | -0.273 (inactive) | -0.544 (inactive) | -0.676 (inactive) | 0.801 (inactive) | -0.532 | 0.144 | -0.994 | -0.711 | -0.604 |
| CCOC(=O)C[C@H]1[C@H](OC(=O)Cc2ccc3c(c2)OCO3)[C@@H](NC(=O)c2ccc(-c3ccccc3)cc2)c2cc(OCCCO)ccc2N1C(=O)c1ccccc1 | 0.18 | 1.06 | 0.356 | 0.672 | 0.526 | 0.685 | 2.42 | 0.419 | 0.507 | -1.16 (inactive) | 0.0105 | -0.299 (inactive) | -1.24 (inactive) | 3.12 (inactive) | -1.27 (inactive) | 0.0534 | 0.0906 | 0.328 | 0.132 | 0.358 |
